KDM5B inhibitor – blocks human KDM5B histone demethylase activity | KDM5B demethylase, FDH-coupled NADH fluorescence (FDH is formaldehyde dehydrogenase) | Potency, µM (top dose mostly 57.7 µM), actives largely listed as inhibitors | hit rate 2.6% among 220,000; active = well fitted inhibition curve with a large enough effect; note: 0% is about no effect; nearly all actives have a fitted effect of over 70% in size
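Here, H3K4me3 peptide (12.5 µM in substrate mix) is demethylated by KDM5BΔAP, 200 nM final, after 10 min compound exposure. Formaldehyde product is coupled through FDH (0.25 U/mL in mix) to NADH fluorescence; 30-min ΔRFU feeds dose-response curves.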
An asterisk follows results filed as active; i = inactive. Many of the other results were omitted from the sample, so hits are more common in it than they were. Potency is the fitted concentration of half-maximal effect.

SMILES	KDM5B inhibitor
COCCNC(=O)c1ccc(OC2CCN(S(C)(=O)=O)CC2)c(Cl)c1	i
COc1ccc2nc([C@H]3CCN(Cc4ccncc4)C3)[nH]c2c1	35µM*
O=C(O)C(c1c[nH]c2cc(F)ccc12)N1CCN(c2ccccc2)CC1 (stereo not drawn)	i
O=C(C1CC1)N1CCC2(CC1)CCN(CCc1ccccc1)c1ccccc1O2	i
CC(=O)N1CCN(c2cc(-c3noc([C@@H]4CCCN4Cc4ccc(C(F)(F)F)cc4)n3)ccn2)CC1	28µM*
CN=c1scc(C)n1/N=C/c1ccc(C#N)cc1	i
COc1ccc(CNC(=O)NCC2Cn3cccc3C(=O)N2Cc2ccccc2)cc1 (stereo not drawn)	i
COc1cc(NC(=O)Cn2nc3n(c2=O)CCCC3)cc(OC)c1OC	i
CNC(=O)[C@@H]1CN(Cc2ccc(F)cc2F)C[C@H]1CO	i
NCc1ccc(-c2nc(C3CCOC3)nn2Cc2ccccc2)cc1 (stereo not drawn)	i
COc1ccccc1-c1cc2nc(C)c(CCC(=O)NCc3ccc(C)cc3)c(C)n2n1	i
CNC(=O)c1cccnc1N1CCOC(c2ccc3cc(OC)ccc3c2)C1 (stereo not drawn)	i
CC(NC(=O)c1ccc(S(N)(=O)=O)o1)c1ccc(OC(F)F)cc1 (stereo not drawn)	i
C=CCN(Cc1ccccc1OCC)C(=O)CCn1cccc1	i
CC(=O)N1Cc2ccccc2OC2(CCN(C(=O)c3cccc4[nH]ccc34)CC2)C1	i
COc1ncccc1Nc1cnc2ccc(N(C)Cc3ccc(F)cc3)nn12	32µM*
CCCc1noc(-c2ccn3c(CNC(=O)c4ccoc4)nnc3c2)n1	i
Cc1noc2c(NCc3cnccn3)cc(-c3ccc(Cl)cc3)nc12	i
COC(=O)C(NC(=O)c1ccccc1OC)(Nc1nc(C2CC2)cs1)C(F)(F)F (stereo not drawn)	i
Cc1cccc(OC[C@H]2C[C@@H](NCc3cccc4c3OCO4)[C@H](O)[C@@H]2O)n1	i
COc1ccc(-c2c(C)nn3c2ncc2c(=O)n(-c4ccc(NC(C)=O)cc4)ccc23)cc1	i
Cc1cc(C(F)(F)F)nc(CCNC(=O)C2NCCc3[nH]cnc32)n1 (stereo not drawn)	i
CC1(CNc2ccccc2)COc2ccc(C(=O)NCc3cccnc3)cc2N1 (stereo not drawn)	i
COc1cccc(-c2nc(CN3CCCC3=O)no2)c1	i
COc1ccc(C(=O)N2CCC3(CC2)NC(=O)N(Cc2ccc(C)cc2)C3=O)cc1OC	i
SMILES	KDM5B inhibitor
O=C(NNC(=O)c1ccc(Cl)nc1)c1ccncc1	i
C[C@@H](NC(=O)C[C@@H]1c2nc(-c3cccnc3)sc2C[C@@H]2[C@](C)(CO)[C@H](O)CC[C@]21C)c1ccccc1	32µM*
O=C(CC1CCCCC1)N1CCCC(CN2CCCC2)C1 (stereo not drawn)	i
COc1ccc(C(C)NC(=O)c2cc(-c3ccccc3)cn2C)cc1OC (stereo not drawn)	i
Cc1ccc(NC(=O)N2CCN(S(C)(=O)=O)CC2)c(C)c1	i
O=C(O)Cn1cc(C(C(=O)O)N2CCN(Cc3ccncc3)CC2)c2ccccc21 (stereo not drawn)	i
CC(C)(C)c1nc(C(=O)NCCc2ccc(Cl)cc2)n2ccncc12	79µM*
O=C1COc2ccc(-c3ccncc3)nc2CN1Cc1ccccc1	35µM*
COc1ccc(-c2ccnc3nc(-c4cccs4)nn23)c(F)c1	14µM*
COc1ccc(-c2ccc3ncc(Nc4ccc(F)c(Cl)c4)n3n2)cn1	i
CC1(C(=O)NC2CCOCC2)CCc2cnc(Nc3ccccc3)nc21 (stereo not drawn)	i
COc1cccc(-c2cc3c(=O)n(CCNC(=O)c4ccccc4)ccn3n2)c1	i
CCC(c1cccs1)N1C(=O)[C@H]2CN(S(=O)(=O)c3ccc(C)cc3C)C[C@H]2C1=O (stereo partly drawn)	i
O=C(Cc1ccc(Br)cc1)N(Cc1nnc(-c2ccccc2Cl)o1)C1CC1	i
c1coc(-c2nc3nccc(-c4ccc5c(c4)OCCCO5)n3n2)c1	28µM*
O=C(c1cc(C2CC2)nc2c1c(C1CCCN1)nn2-c1ccccc1)N1CCOCC1 (stereo not drawn)	i
CCn1c(C)c(C(C)=O)c2cc(OCC(O)CN3CCOCC3)ccc21 (stereo not drawn)	i
CCOc1cc(/C=C2\NC(=O)NC2=O)cc(I)c1OCc1ccc(C(=O)O)cc1	i
Cc1ccc(C(=O)N2CCN(c3nnc4ccccn34)CC2)cc1C	25µM*
CCCn1c(=O)[nH]c(=O)c2cc(C(=O)Nc3ccc(C)c4ncccc34)cnc21	i
OCC1CN(c2ncccn2)CC12CCN(Cc1ccsc1)CC2 (stereo not drawn)	32µM*
Cc1ccc(NC(=O)Nc2cc(S(=O)(=O)N3CCOCC3)ccc2NCC2CCCO2)cc1 (stereo not drawn)	i
CC(C)c1noc(-c2cn(C3CCN(C(=O)Cc4ccc(F)cc4)CC3)nn2)n1	i
CCOc1ccc2c(n1)CCN(C(=O)Nc1ccc(CC)cc1)C2	i
CC1(C)NC(=O)N(CCC(=O)N2CCc3c(nc4cc(-c5ccccc5)[nH]n4c3=O)C2)C1=O	28µM*
SMILES	KDM5B inhibitor
O=C(O)c1cccc(-c2ccc(F)cc2)c1	i
CC(C)(C)c1ccc(C(=O)NCCN2CCCC2)cc1	i
CCOC(=O)C(C)Oc1ccc2cc(-c3ccc(Cl)cc3)c(=O)oc2c1 (stereo not drawn)	i
Cc1cc(C)n2nc(C)c(C(=O)N3CCCC(c4cccc(C(=O)O)c4)C3)c2n1 (stereo not drawn)	32µM*
O=C(NCCc1nc(Cc2ccccc2)no1)C1CNCCO1 (stereo not drawn)	i
CCn1cnnc1CC1CCN(C(=O)C2CC2)CC1	i
CCOCCOC(=O)C(C)Oc1ccc2c(=O)c(-c3ccccc3OC)c(C(F)(F)F)oc2c1 (stereo not drawn)	i
C[C@]1(CO)[C@H]2Cc3sc(NC(=O)c4ccco4)nc3[C@@H](CC(=O)N3CCC(C(N)=O)CC3)[C@]2(C)CC[C@H]1O	i
CCc1ccc(-c2[nH]c3c(c2-c2ccc(OC)cc2)c(=O)[nH]c(=O)n3C)cc1	i
COc1ccc(OC)c(CN2CCCn3nc(C)c(-c4cnccc4C)c32)c1	32µM*
CN(Cc1cccc(CCN)c1)Cc1cnn(-c2ccc(F)cc2)c1	i
COP(=O)(OC)c1nc(C(c2ccccc2)c2ccccc2)oc1NCc1ccco1	i
COc1cccc(-c2ncc3c(n2)OCCN(c2ccccc2)C3=O)c1OC	i
CC1(c2ccccc2)N(Cc2ccccc2F)C(=O)OC12CCN(C(=O)c1cnccn1)CC2 (stereo not drawn)	i
CC(=O)Nc1ccc(NC(=O)C2CC(=O)N(c3n[nH]c4cccc(F)c34)C2)cc1 (stereo not drawn)	35µM*
COc1ccccc1-c1cc(N2CCN(c3ccccn3)CC2)c2onc(C)c2n1	i
Cn1c(=O)c2c(ncn2CC(=O)Nc2c(Cl)cccc2Cl)n(C)c1=O	i
CCN1CCN(C(=O)Nc2ccc(C)cc2C)CC1	i
Cc1ccc(NC(=O)c2cc3n(n2)CC(c2ccc(Cl)cc2)OC3)c(Cl)c1 (stereo not drawn)	18µM*
Cc1cc(C(=O)N2CC(Oc3ccc(-c4nc(-c5ccccc5)no4)cc3)C2)nn1C	i
CCC(=O)Nc1ccc(-c2csc(Nc3cccc(OC)c3)n2)cc1	i
COc1cccc(CNC(=O)Cn2c(N3CCc4ccccc4C3)nc(C)cc2=O)c1	35µM*
NC(=O)C1CCN(c2cc(-c3noc([C@@H]4CCCN4Cc4cccnc4)n3)ccn2)CC1	40µM*
C[S+](=O)([O-])c1ccc(-c2nc(C(=O)NCc3ccc4c(c3)OCO4)n3ccccc23)cc1	10µM*
CCOC(=O)c1noc2ncn(CC(=O)Nc3cc(C)c(Cl)cc3OC)c(=O)c12	i
CC(C)c1ccc(NC(=O)CSc2nc3c(-c4ccccc4)c[nH]c3c(=O)n2C)cc1	i
Oc1ccc(C2(c3ccccc3)C=Cc3c(ccc4ccccc34)O2)cc1 (stereo not drawn)	i
